Data on 20 compounds can be found in PubChem BioAssay (EPA / NIEHS).

A short description of test [1]: TOX21_p53_BLA_p2_viability: Viability Assessment in the Tox21 HCT-116 p53 Agonism Beta-lactamase Assay, Phase 2 (AID 2283591).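 Note: actives lower the ATP signal meaning cytotoxicity.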 The procedure, abridged:
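Cytotoxicity readout: CellTiter-Glo ATP luminescence, 30 min at room temperature, after the beta-lactamase read. Cells were HCT116 exposed 16 h at 37C to compounds pin-transferred at 217-fold dilution from DMSO stocks.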

Test [2] addresses Cellular tumor antigen p53 (Homo sapiens) (UniProt P04637). Put plainly: TOX21_p53_BLA_p2_ratio: Tox21 HCT-116 p53 Agonism Beta-lactamase Assay, Ratio, Phase 2 (AID 2283592). The procedure, abridged: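 An inducible beta-lactamase reporter in HCT116 cells signals p53 pathway activation. After 16 h chemical exposure at 37C, cells load CCF4-AM substrate for 2 h at room temperature; activity is the cleaved/uncleaved emission ratio relative to DMSO.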

Test [3] is described as follows: TOX21_p53_BLA_p3_viability: Viability Assessment in the Tox21 HCT-116 p53 Agonism Beta-lactamase Assay, Phase 3 (AID 2283593).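 Note: cells exposed to compound for 16 h before reading.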 The method, boiled down:
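Cellular ATP was quantified by CellTiter-Glo luminescence, read after 30 min at room temperature. Beforehand, HCT116 cells (4000/well) received compound 5 h post-seeding, 217-fold diluted from DMSO, then incubated 16 h at 37C.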

For test [4], the target named is Cellular tumor antigen p53 (Homo sapiens) (UniProt P04637). Description: TOX21_p53_BLA_p3_ratio: Tox21 HCT-116 p53 Agonism Beta-lactamase Assay, Ratio, Phase 3 (AID 2283596). The method, boiled down:
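HCT116 p53-bla cells (4000/well) given compound in DMSO (217-fold dilution) after 5 h, incubated 16 h at 37C. CCF4-AM substrate 2 h at room temperature; 460/530 nm emission ratio, gain fitted against DMSO.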

Test [5] is described as follows: TOX21_p53_BLA_p4_viability: Viability Assessment in the Tox21 HCT-116 p53 Agonism Beta-lactamase Assay, Phase 4 (AID 2283597).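 Note: hits lower the luminescence signal meaning cytotoxicity.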 The procedure, abridged:
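Compound exposure of HCT116 cells lasts 16 h at 37C, 5% CO2, with DMSO stocks diluted 217-fold. Cellular ATP is then quantified by CellTiter-Glo luminescence after 30 min at room temperature.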

The target in test [6] is Cellular tumor antigen p53 (Homo sapiens) (UniProt P04637). Put plainly: TOX21_p53_BLA_p5_ratio: Tox21 HCT-116 p53 Agonism Beta-lactamase Assay, Ratio, Phase 5 (AID 2283599). The procedure, abridged: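 Beta-lactamase reporter ratio (blue 460 nm over green 530 nm, 405 nm excitation) after 2 h CCF4-AM loading, in HCT-116 cells exposed 16 h at 37 C to compounds pinned at 217-fold dilution. Increases relative to DMSO baseline scored.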

Test [7] can be described thus: TOX21_p53_BLA_p5_viability: Viability Assessment in the Tox21 HCT-116 p53 Agonism Beta-lactamase Assay, Phase 5 (AID 2283600). The method, boiled down:
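Counter-readout for cytotoxicity: ATP-dependent luminescence from CellTiter-Glo, read in the beta-lactamase wells after 30 min at RT, following a 16 h compound exposure at 37C.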

Test [8] deals with Cellular tumor antigen p53 (Homo sapiens) (UniProt P04637). Description: TOX21_p53_BLA_p4_ratio: Tox21 HCT-116 p53 Agonism Beta-lactamase Assay, Ratio, Phase 4 (AID 2283601). The method, boiled down: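 Signal is the blue/green (460nm/530nm) ratio of cleaved versus uncleaved CCF4-AM substrate, read after 2 h substrate loading. Cells were HCT116 carrying the p53-responsive beta-lactamase reporter, dosed 16 h at 37C, 5% CO2; CellTiter-Glo measured in parallel.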

Values joined by “and” are separate entries in the source; they are usually repeats but may differ in a detail not shown here. Equal values may be shown once. Records with an inconclusive call do not appear. Active and inactive are the calls of the source. Rule for the calls: active = hit-call score of the fitted dose curve at least 0.9, where 1 is the maximum; inconclusive = response in the unintended direction; inactive = score below 0.9.

Cellular tumor antigen p53 (Homo sapiens), sequence (P04637 whole entry, looked up): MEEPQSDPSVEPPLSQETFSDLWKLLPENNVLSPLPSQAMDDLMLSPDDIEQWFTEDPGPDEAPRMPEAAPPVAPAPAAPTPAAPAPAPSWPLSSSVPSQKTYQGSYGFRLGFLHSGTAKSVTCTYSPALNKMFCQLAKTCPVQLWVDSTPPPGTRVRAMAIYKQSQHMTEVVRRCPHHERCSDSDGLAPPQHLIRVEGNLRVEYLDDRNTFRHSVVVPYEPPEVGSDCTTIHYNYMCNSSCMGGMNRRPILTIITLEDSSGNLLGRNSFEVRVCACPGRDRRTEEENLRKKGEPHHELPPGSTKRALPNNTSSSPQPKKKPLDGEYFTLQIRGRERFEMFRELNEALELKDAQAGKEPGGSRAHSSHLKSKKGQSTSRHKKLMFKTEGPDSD

As for `S=C=Nc1cccc2ccccc12`, the call in test [1], in test [3], in test [4], in test [5], in test [6] and in test [7] was inactive. Moreover, the AC50 in test [2] was 38.5 µM (active).

Turning to `CCOC(=O)NC(C)(C)Cc1ccc(Cl)cc1`, the result in test [1], in test [2], in test [3], in test [4], in test [5] and in test [6] was inactive. Besides, the result in test [7] and in test [8] was inactive.

`Oc1c(Br)c(Br)c(Br)c(Br)c1Br`: the outcome in test [1], in test [3], in test [5], in test [6], in test [7] and in test [8] was inactive. Besides, the results for the concentration at half-maximal activity (AC50) in test [2] and in test [4] were 1.56 µM (active) and 0.886 µM (active), respectively.

In the case of `CNC(=O)Oc1ccccc1C(=O)Nc1ccccc1`, the call in test [1], in test [2], in test [3], in test [4], in test [5] and in test [6] was inactive. Further, the compound was called inactive in test [7] and in test [8].

Take `NCC(O)c1ccc(O)cc1` (configuration not stated): the compound was classed as inactive in test [1], in test [2], in test [3], in test [4], in test [5] and in test [6]. Besides, the call in test [7] and in test [8] was inactive.

With `CC(=O)C=Cc1ccc2c(c1)OCO2`, the result in test [1], in test [3], in test [5] and in test [7] was inactive. Besides, the AC50 in test [2] is 18.1 µM (active); in test [4], 62.8 µM (active); in test [6], 71 µM (active); in test [8] it was 51.2 µM (active).

As for `[H+].[H+].[Hg+2].[O-]B([O-])[O-].[c-]1ccccc1`, the AC50 in test [1] was 7.89 µM (active); in test [2], 1.73 µM (active); in test [3], 0.975 µM (active); in test [4], 1.17 µM (active); in test [5], 8.43 µM (active); in test [6], 5.39 µM (active). Further, the AC50 in test [7] was 4.94 µM (active); in test [8], 18.3 µM (active).

As for `C[C@]12CC[C@@H]3c4ccc(OC(=O)N(CCCl)CCCl)cc4CC[C@H]3[C@@H]1CC[C@@H]2OP(=O)(O)O`, the compound was classed as inactive in test [1], in test [3], in test [5] and in test [7]. Further, the half-maximal activity concentration (AC50) in test [2] was 8.82 µM (active) and 26.6 µM (active); in test [4], 7.01 µM (active) and 23.1 µM (active); in test [6], 7.78 µM (active) and 24.6 µM (active); in test [8], 8.9 µM (active) and 36.3 µM (active).

For the compound `CN(C)S(=O)(=O)N(SC(F)(Cl)Cl)c1ccccc1`, the AC50 in test [1] is 87.1 µM (active); in test [2], 26.3 µM (active); in test [5] it was 86.8 µM (active); in test [6] it was 32.3 µM (active); in test [7] it was 86.8 µM (active); in test [8], 48.6 µM (active). Moreover, the call in test [3] and in test [4] was inactive.

On to `Cc1ccccc1`, for which the compound was classed as inactive in test [1], in test [2], in test [3], in test [4], in test [5] and in test [6]. The call in test [7] and in test [8] was inactive.

As for `O=C(O)CC[N+](=O)[O-]`, the result in test [1], in test [2], in test [3], in test [4], in test [5] and in test [6] was inactive. Further, the call in test [7] and in test [8] was inactive.

On to `Oc1cc(Cl)c(Cl)c(Cl)c1`, for which the AC50 is 44.1 µM (active) in test [1]; 10.2 µM (active) in test [2]; 17.3 µM (active) in test [4]; 69.4 µM (active) in test [5]; 13.2 µM (active) in test [6]; 37.5 µM (active) in test [8]. The outcome in test [3] and in test [7] was inactive.

As to `CC(C)N(C(=O)SCC(Cl)=CCl)C(C)C`, the call in test [1], in test [2], in test [3], in test [4], in test [5] and in test [6] was inactive. In addition, in test [7], the result was inactive.

With `[Cl][Hg][c]1ccccc1`, the AC50 in test [1] is 0.576 µM (active); in test [2], 0.553 µM (active); in test [3], 2.88 µM (active); in test [4] it was 8.93 µM (active); in test [5], 0.624 µM (active); in test [6], 10.9 µM (active). The AC50 in test [7] was 2.95 µM (active); in test [8], 0.672 µM (active).

For the compound `O=[N+]([O-])c1ccc(Oc2ccc(C(F)(F)F)cc2[N+](=O)[O-])cc1`, the result in test [1], in test [2], in test [3], in test [4], in test [5] and in test [6] was inactive. Further, the compound was called inactive in test [7] and in test [8].

Regarding `CCC(C)(S(=O)(=O)CC)S(=O)(=O)CC`, the outcome in test [1], in test [2], in test [3], in test [4], in test [5] and in test [6] was inactive. In addition, the compound was called inactive in test [7] and in test [8].

For `CC(=O)O[C@H]1C[C@H](O[C@H]2[C@@H](O)C[C@H](O[C@H]3[C@@H](O)C[C@H](O[C@H]4CC[C@@]5(C)[C@H](CC[C@@H]6[C@@H]5C[C@@H](O)[C@]5(C)[C@@H](C7=CC(=O)OC7)CC[C@]65O)C4)O[C@@H]3C)O[C@@H]2C)O[C@H](C)[C@H]1O[C@@H]1O[C@H](CO)[C@@H](O)[C@H](O)[C@H]1O`, the AC50 is 0.109 µM (active) in test [1], 0.0857 µM (active) in test [3], 0.121 µM (active) in test [5] and 0.0758 µM (active) in test [7]. Further, the outcome in test [2], in test [4], in test [6] and in test [8] was inactive.

`CCNc1nc(NC(C)C)nc(OC)n1`: the result in test [1], in test [2], in test [3], in test [4], in test [5] and in test [6] was inactive. Besides, the compound was called inactive in test [7].

As to `C[C@H]1CC[C@]2(NC1)O[C@H]1C[C@H]3[C@@H]4CC[C@H]5C[C@@H](O[C@@H]6O[C@H](CO)[C@H](O[C@@H]7O[C@H](CO)[C@@H](O)[C@H](O[C@@H]8OC[C@@H](O)[C@H](O)[C@H]8O)[C@H]7O[C@@H]7O[C@H](CO)[C@@H](O)[C@H](O)[C@H]7O)[C@H](O)[C@H]6O)CC[C@]5(C)[C@H]4CC[C@]3(C)[C@H]1[C@@H]2C`, the AC50 in test [1] was 4.84 µM (active); in test [2] it was 31.4 µM (active); in test [3] it was 5.23 µM (active); in test [4] it was 29.4 µM (active); in test [5], 4.05 µM (active); in test [6], 30.3 µM (active). Besides, the AC50 in test [7] was 6.08 µM (active); in test [8], 24 µM (active).

For the compound `CC(O)C(=O)[O][Hg][c]1ccccc1` (configuration not stated), the AC50 in test [1] is 2.69 µM (active); in test [2], 9.88 µM (active); in test [3], 0.648 µM (active); in test [4], 2.21 µM (active); in test [5], 3.87 µM (active); in test [6] it was 2.92 µM (active). Besides, the AC50 in test [7] is 1.59 µM (active); in test [8] it was 5.92 µM (active).

As a reminder, the AC50 is the midpoint of the concentration-response curve, whichever way the signal moves.
